Compound activity as filed in PubChem.
Hits are enriched below; roughly 1.8% of the tested compounds scored in any of these assays.
sdo1 growth: growth rescue of sdo1-depleted yeast, primary screen, S. cerevisiae, bone marrow failure model. 0.21% of 140,000 active. S. cerevisiae sdo1-depleted JHY4D growth rescue, OD600 30 h; stronger effect = higher value; pdr5 snq2 efflux-pump mutant strain. z-score at 10 µM;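 active = z-score above 3 at both the 24 hr and the 30 hr optical density reads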
Measles CPE: compounds protecting cells from measles virus cytopathic effect, primary screen, measles RdRp inhibitor project, single point, MLSMR library, absorbance; Measles virus-infected cells, CPE protection; protection (pct of control), % at 4 µM; 1.5% of 140,000 active; AID 841, 2007; in the data active = protection mostly above about 24%, no sharp cut-off; inactive = mostly below about 26%
Phagocyt inh: inhibitors of macrophage phagocytosis, primary screen, imaging, J774A.1 cells, IgG beads. inhibition, % at 5 µM. J774A.1 macrophage IgG-bead phagocytosis. 0.07% of 110,000 active. AID 1029, 2008;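 active = inhibition above the mean of the plate negative controls plus 5 SD, cut at about 13% in these data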;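 note: phagocytic index as fraction of beads internalized from green versus red external bead signal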
Each line names hits and unclear results; the compound was inactive in the other large screens; [ ] = remark or other dose.

O=C(NCc1ccco1)c1ccc(COCC(F)(F)F)cc1	none
O=C(Cc1cccs1)Nc1nc2ccccc2s1	none
COc1ccc([N+](=O)[O-])cc1NC(=O)c1cn(-c2ccc(C)c(C)c2)c(=O)c2ccccc12	none (no result: Phagocyt inh)
Cc1cc(/C=N/NC(=O)c2ccncc2)c(C)n1-c1ccccc1	none
O=C(Oc1ccc2c(c1)O/C(=C\c1ccncc1)C2=O)c1ccccc1	Measles CPE 39.6 (no result: Phagocyt inh)
CS(=O)(=O)NCC(c1ccco1)N1CCN(c2ccc(F)cc2)CC1 (configuration not stated)	Measles CPE 63.0
COc1cccc(C2CC(c3ccc(C)cc3)n3nc(N)nc3N2)c1 (configuration not stated)	none
CCOc1ccc(NC(=O)CSc2nnc(-c3ccccn3)n2N)cc1	none
COc1ccc(/C=C/C(=O)NCCc2ccc(S(N)(=O)=O)cc2)cc1	Measles CPE 56.1
O=S(=O)(c1ccccc1)N1CCN(CC(O)COc2ccc3c(c2)CCC3)CC1 (configuration not stated)	Measles CPE 31
COC(=O)c1ccc(OC(=O)CCN2C(=O)C3C4c5ccccc5C(c5ccccc54)C3C2=O)cc1 (configuration not stated)	none
O=C(C1=C(Nc2ccccc2)c2ccccc2S(=O)(=O)N1)c1ccccc1	Measles CPE 26.0
COc1ccc(CNc2nc(-c3ccccc3)nn2C(=O)c2ccc([N+](=O)[O-])cc2)cc1	none
COc1ccc(C=O)cc1CSc1nnc(COc2cccc3cccnc23)o1	none (no result: Phagocyt inh)
COc1ccccc1NCCC(=O)OCC(=O)Nc1ccc(Cl)cn1	none
Cc1cc(C(=O)COc2ccccc2Cl)c(C)n1-c1ccc2c(c1)OCO2	Measles CPE 33.3
O=C(Nc1ccccc1)Nc1cc(Cl)cc(Cl)c1	Measles CPE 63.1
CSc1ccccc1NS(=O)(=O)c1ccc2c(c1)OCCO2	none
CCN(CC)c1ccc(/C=N/N2CCN(Cc3cccc4ccccc34)CC2)c(O)c1	none
CCCNC(=O)Cn1cnc2sc(C(=O)NCCN(CC)CC)c(C)c2c1=O	Measles CPE 37 (no result: Phagocyt inh)
CC12CCC(C/C1=N\N=C1\NC(=O)/C(=C\c3cccc(Br)c3)S1)C2(C)C (configuration not stated)	none
CCCC(=O)c1c(NC(C)C)cc(C)oc1=O	none
CCCC1=NN(c2ccc([N+](=O)[O-])cc2)C(=O)/C1=C\N(C)C	Measles CPE 32.3
CCn1c(SCc2ccccc2)nnc1-c1ccc(S(=O)(=O)N2CCCCC2)cc1	none
Cc1ccc(S(=O)(=O)NC(=O)c2cc(C)n(-c3ccccc3)c2C)cc1	none
COc1ccc(NC(=O)CSC2CC(=O)N(c3ccc4c(c3)OCCO4)C2=O)cc1 (configuration not stated)	none
Cc1ccccc1Cn1nc(C)c(NC(=O)c2sc3ccccc3c2Cl)c1C	Measles CPE 64.2
Cc1cc(/C=N/NC(=O)c2cccs2)c(C)n1-c1ccccc1	Measles CPE 76.9
Cc1ccc(C(=O)CSc2nnc(-c3ccco3)n2CC2CCCO2)cc1 (configuration not stated)	none
O=C1CC(C2CCCO2)C(=O)N1Cc1ccccc1 (configuration not stated)	Phagocyt inh 69
COc1ccc(C(=O)NNC(=O)CN2CCC(n3nnc4cc(F)ccc43)CC2)cc1	none
COc1ccc(S(=O)(=O)N2CCN(C(=O)c3ccco3)CC2)cc1OC	Measles CPE 57.0
O=C(NCc1ccccc1)C(=O)NCC1OCCN1S(=O)(=O)c1cccs1 (configuration not stated)	Measles CPE 35.6 (no result: Phagocyt inh)
CC(C)c1ccc(C(=O)NN2C(=O)C3CCCCC3C2=O)cc1 (configuration not stated)	none
Cc1ccc(S(=O)(=O)c2c(C)nn(-c3ccccc3)c2OC(=O)c2ccc(Br)o2)cc1	none
O=C(N/N=C/c1ccc([N+](=O)[O-])s1)c1ccccc1Br	none (no result: Phagocyt inh)
COc1cccc(C(=O)Oc2cc(-c3ccccc3)no2)c1	Phagocyt inh 164.6
COc1ccc(-c2nnc(SCC(=O)Nc3ccc4c(c3)OCCO4)n2N)cc1OC	none (no result: Measles CPE)
CCn1cc(C(=O)OCC(=O)NCc2ccc3c(c2)OCO3)c(=O)c2ccc(C)nc21	none
CCOC(=O)c1cc2sc(C)cc2n1C(C)C(=O)OCC (configuration not stated)	none
CCS(=O)(=O)Nc1ccc(-c2cc(-c3ccccc3)c3cc(C)ccc3n2)cc1	none
CCCOc1ccc(N2CC(C(=O)Nc3ccccc3C(=O)NCc3ccco3)CC2=O)cc1 (configuration not stated)	none
CC(=O)Nc1ccc(S(=O)(=O)N[C@@H](C)C(=O)OCc2ccc(Cl)cc2)cc1	none
C=C(C)Cn1c(SCC(=O)N/N=C/c2c(O)ccc3ccccc23)nc2ccccc2c1=O	none
CC(C)[C@H](NC(=O)NC1CCCC1)C(=O)O	none
O=C(NNC(=O)c1cccs1)c1ccc(S(=O)(=O)N2CCCCC2)cc1	Measles CPE 25.8
COc1ccc(CNC(=O)COC(=O)c2cc(-c3cccs3)nc3ccccc23)cc1OC	none
CCCCCNC(=O)CCc1ccccc1	Measles CPE 52.6 (no result: Phagocyt inh)
Cc1ccc(N2CC(C(=O)N/N=C/c3cccc([N+](=O)[O-])c3)CC2=O)cc1 (configuration not stated)	none
